Data: ChEMBL document CHEMBL4513216, “Probing the Open Global Health Chemical Diversity Library for Multistage-Active Starting Points for Next-Generation Antimalarials” (ACS Infect Dis, 2020)
Out of some 68,000 compounds screened, about 2,700 (4%) showed an effect of 50% or more. The sample as a whole holds a higher share of strong results than the screen did.

tested on: Plasmodium berghei; assay: Screen against P. berghei liver stage (PbLuc), transformed with Luciferase, at 2uM; assay type: functional, HepG2; conditions: tested at 2 uM

SMILES | INHIBITION [%]
NCCc1cccc(CN2CCN(c3cccc(Cl)c3)C(=O)C2)c1 | 31.35
CSC1(CNC(=O)N(C)Cc2ccc(C)s2)CCOCC1 | -18.99
Cc1cccc(-c2nc(CN3CCc4c(ncn4C)C3)no2)c1 | 14.82
CCOc1ncccc1Cn1cc(-c2nccn2C)nn1 | -3.38
CCNC(=O)[C@@H]1CCCN1C1(C(=O)NC)CCC1 | 10.65
c1cc(-c2cnccn2)cc(-c2ccn(CCN3CCCC3)n2)c1 | 6.07
CNC(=O)c1nc(CN2CCOC(C(F)(F)F)C2)no1 (stereo unspecified) | 65.76
Cc1cccc(CN2CC[C@@H]3[C@@H]2CCN3C(=O)c2cc(C)on2)n1 | 26.01
OC1CCN(c2ccnc(NCCc3ccccc3Cl)n2)C1 (stereo unspecified) | 0.72
CN(C)C(=O)N1CCO[C@@H]2CC(COCc3cccnc3)C[C@H]21 (stereo partly specified) | 20.01
CC(O)CN1CCN(Cc2nnc(C3CC3)o2)CC1 (stereo unspecified) | 7.54
Cc1nc(CN2CCCC(N(C)c3ccc(C#N)cn3)C2)no1 (stereo unspecified) | -14.71
CCS(=O)(=O)c1ccc(N2CCC(N)CC2)cc1 | 67.9
Cn1cccc1CCC(=O)N1CCC2(CC1)c1ccccc1CC2O (stereo unspecified) | -57.12
COC(=O)CNC(=O)CSCc1nc(O)c2cc(C(C)C)sc2n1 | 5.36
Cc1cnc(C)c(N2CCC(c3nnc(CN(C)C)n3C3CC3)CC2)n1 | -13.88
O=c1[nH]c(-c2ccccc2F)nc2c1CCNC2 | 1.4
FC(F)(F)CCc1ccnc(NCc2csc(N3CCOCC3)n2)n1 | -17.11
O=S(=O)(c1cccnc1)N1C[C@H]2CC[C@@H](C1)N(Cc1ccccn1)C2 | -3.6
CCN(CCn1cccn1)Cc1nc(-c2ccc(F)cc2)oc1C | -11.66
Cc1csc2ncc(-c3ccnc(N4CCN(C)CC4)n3)c(=O)n12 | -23.11
Cc1nc2c(c(N3CC=CC3)n1)CCN(c1ncccc1C(N)=O)CC2 | -11.31
O=C1CC(NS(=O)(=O)c2ccc(F)c(Cl)c2)CN1 (stereo unspecified) | -15.08
Cc1ccc(OCC2CCCN(Cc3ccc(CO)o3)C2)cc1 (stereo unspecified) | 69.67
O=C1CCC2(CCCN(C(=O)Cc3cccnc3)C2)N1 (stereo unspecified) | 29.3
Cc1cnc2c(S(=O)(=O)NCC3CC3)cccc2c1 | 51.94

SMILES | INHIBITION [%]
O=C(c1ccco1)N1CCCC2(CN(Cc3ccsc3)CCO2)C1 (stereo unspecified) | -26.14
Nc1nnc(Cn2nnc(-c3ccccc3F)n2)s1 | 39.58
CC(C)OCCC(=O)NCCC(=O)N1CCN(c2ccccn2)CC1 | -8.63
Oc1cc(-c2cccs2)nc(C2CCCN(CC3=CCCOC3)C2)n1 (stereo unspecified) | 51.88
CC(C)c1nc(CN(C)C2CCN(Cc3nnc(C4CC4)o3)C2)no1 (stereo unspecified) | 37.9
Cc1cc(C(=O)NC2(c3ccc(Br)cc3)CC2)n(C)n1 | -25.71
CC(C)CN1CCc2[nH]cnc2C12CCN(C(=O)c1cnn(C)c1)CC2 | 51.14
Cc1ccc(CN2CCc3nnc(CN4CCCC4=O)n3CC2)o1 | 47.97
Cc1ccc(C(CCNCCN(C)C)C2CCOC(C)(C)C2)cc1 (stereo unspecified) | 26.52
Cc1ccc2c(c1)c(CNC(=O)C1CCN(CC(N)=O)CC1)nn2C | 58.53
O=C(NCC1CCOCC1)c1cc(-c2ccncc2)c2cnccc2n1 | 10.89
N#CCSCC(=O)NCC1CCCCC1 | -64.85
Cc1nc(CN(Cc2ccccc2F)C2CCC2)no1 | -3.11
Cn1cc(C(=O)NCc2ccc(OC3CCCCC3)nc2)ccc1=O | 2.66
Cc1ccc(-c2ncc(C(=O)N3CCC[C@H](N)C3)c(O)n2)cc1 | 63.1
Cc1noc(-c2ccc(N3CCC(C(=O)N4CCCC4)CC3)nc2)n1 | 51.96
Cc1[nH]c2ccc(C(=O)N3C[C@@H](O)[C@H](N4CCOCC4)C3)cc2c1C | 21.97
CCc1cnc(CN2C(=O)CC3(CCSC3)C2=O)o1 (stereo unspecified) | 15.39
Cc1nc2c(c(N(C)C)n1)CCN(C(=O)c1sccc1S(N)(=O)=O)C2 | -22.79
CC(O)CNC(=O)CCc1nc2ncccc2[nH]1 (stereo unspecified) | 17.33
Cc1ccc(C2COCCN2C(=O)c2ccsc2)o1 (stereo unspecified) | 16.01
CN(C)C(=O)CN1CCCCC1c1nc(N)ncc1-c1ccccc1 (stereo unspecified) | -19.81
Cc1occc1C(=O)N1CCc2ncnc(-c3cnn(C)c3)c2CC1 | 23.27
CCn1cc(C(=O)N2CCOC(c3nc(-c4cccs4)no3)C2)cn1 (stereo unspecified) | -36.52
CC[C@H](C)[C@H](NC(=O)Cc1csc(-c2cccc(Cl)c2)n1)C(=O)O | 13.05
O=C(NCCn1ccnc1)N1CCN(Cc2ccco2)CC1 | 54.28

SMILES | INHIBITION [%]
O=c1c(=CS(=O)(=O)Nc2ccccc2)[nH]c(=O)n2cccc12 | 53.68
O=C(c1ccno1)N1CCO[C@]2(CCC[C@@H]2COCc2ccncc2)C1 | 64.99
CC(C)(C)c1ccc(-n2ncc3c2CCCC3N)cc1 (stereo unspecified) | 46.95
CCOCCC(=O)N1CCCCC1CCn1cccn1 (stereo unspecified) | 30.25
CCn1c(CC2CCN(C(=O)C3CCOC3)CC2)nn(C)c1=O (stereo unspecified) | -47.18
N#Cc1ccc(OC2CCN(C(=O)c3ccccc3Cl)CC2)nc1 | 54.47
O=c1oc(-c2cccs2)nn1CC(O)c1ccccc1 (stereo unspecified) | 60.95
CC(C)Oc1ncc(C(=O)N2CCC(NC(=O)C3CC3)CC2)cc1Cl | -58.69
CCSCC(C)NCc1nncn1C1CCCCC1 (stereo unspecified) | 37.3
CC(C)(C)c1cnc(CNc2cccc(Cn3cnnc3)c2)o1 | -3.4
Cc1nc(C(C)C)sc1C(=O)N1CCN(C2CCSCC2)CC1 | 18.77
CC(C)c1nc(CN2CCc3onc(-c4cccc(F)c4)c3C2)no1 | -18.57
CCn1cnnc1CNC(=O)N1CCC(C(=O)NC)CC1 | -29.11
c1coc(CN2CCn3c(CN4CCOCC4)nnc3C2)c1 | 8.99
O=C1NC2(CCN(C(=O)c3ccccc3)CC2)CC1c1cccnc1 (stereo unspecified) | -51.9
Cc1ccc(Cn2cc(C)c(N)n2)cc1 | -20.05
Cc1cc(CN2CCN(CC3CC3)[C@@H]3CS(=O)(=O)C[C@@H]32)cc(C)c1O | 25.45
COCCCNC(=O)CN(C)C(C)c1nc(C(C)C)no1 (stereo unspecified) | 60.79
CC(C)(C(=O)N1CCCC(OCc2cccnc2)C1)n1cccc1 (stereo unspecified) | 27.81
CC(=O)N1Cc2ccccc2C[C@H]1C(=O)N(C)CCc1ccccn1 | 8.73
Cc1csc(N2CCN(C(=O)c3c(C)oc(C)c3C)CC2)n1 | 58.52
COCC1CN(CC2CC2)Cc2ncn(CC3CC3)c21 (stereo unspecified) | -21.31
Cn1cc(N2CC3(COCCN(Cc4nccs4)C3)OCC2=O)cn1 (stereo unspecified) | 6.8
CC(=O)N1CCCN(CCn2nc3ccccn3c2=O)CC1 | 52.66
CCOCC(O)CN1CCN(C(=O)c2ccc(OC)cc2)CC1 (stereo unspecified) | 2.8
Cn1c(N2CCOCC2)nc2cc(C(=O)N3CC(O)CO3)ccc21 (stereo unspecified) | -23.4

SMILES | INHIBITION [%]
CC(C)NC(=O)c1nc(Cn2c(C(F)(F)F)nc3ccccc32)no1 | 37.53
O=C(C1CC=CC1)N1C[C@@H]2CN(Cc3ccsc3)CCO[C@@H]2C1 | -10.92
CC(C)NC(=O)Cn1cc(-c2ccccc2)cn1 | -42.92
CC1CCc2nc(O)c(C(=O)NCCCN3CCN(C)CC3)cc2C1 (stereo unspecified) | 68.39
CN(Cc1ccc(O)cc1)C(=O)NC1CCCN(c2ncccn2)C1 (stereo unspecified) | 36.95
CNC(=O)CS(=O)(=O)C1CCN(S(=O)(=O)c2ccccc2Br)CC1 | 27.5
CCOc1c(Br)cc(C2c3c(n[nH]c3C)N=C3COC(=O)C32)cc1OC (stereo unspecified) | -54.78
Cc1nc(C)n(CC2CN(Cc3ccccc3OC(C)C)CCO2)n1 (stereo unspecified) | -3.06
Cc1ccc([C@@]2(O)CC[C@@H]3CN(S(=O)(=O)c4cn(C)nc4C)C[C@@H]32)cc1 | 55.74
CN(C)C[C@H]1OC[C@@H]2CCN(C(=O)c3cccn3C)C[C@@H]21 | 8.65
CCC(O)C1CCN(C(=O)Nc2nc(-c3ccccc3)ns2)CC1 (stereo unspecified) | 57.92
CC(=O)N1CCC(Cc2nccnc2-c2c(C)n[nH]c2C)C1 (stereo unspecified) | 26.14
Cc1ncc(CNC(=O)CCc2cccs2)c(C2CCCN2C)n1 (stereo unspecified) | -14.56
CCN1CC(COC(=O)c2ccc(Br)cc2F)CC1=O (stereo unspecified) | 17.86
Cc1cnc(N2CCC3(CC(=O)N(Cc4csc(C)n4)C3)C2)nc1 (stereo unspecified) | 25.43
Cc1cc(C)c(C(=O)N2CCc3c(ncn3CCc3ccccc3)C2)[nH]1 | 0.51
CCS(=O)(=O)N(C)C1CCN(C(=O)c2cccc(Cl)c2)CC1 | -41.98
Cc1cc(O)ccc1-c1cc(-c2cnn(C)c2C2CC2)c(C#N)c(N)n1 | 7.06
Cc1cc(C(=O)N2CCc3nc(C4CCCCN4)ncc3C2)cs1 (stereo unspecified) | 12.8
CCNC(=O)CNS(=O)(=O)c1cc(Br)ccc1F | 42.32
CCS(=O)(=O)c1ccccc1N1CCC(NC(C)=O)CC1 | -0.64
COCCCNC(=O)c1c(-n2cnnn2)sc2c1CCC2 | -0.44
CCn1c(C)nnc1SCCNC(=O)c1cnc(N(C)C)nc1C | -41.73
